Compounds with a hit are over-represented: about 0.3% of the library has one in this group of screens.
hcGAS inh – human cGAS inhibition; inhibition, % at 12.5 µM; Q8N884; actives 0.081% (n = 290,000); recombinant h-cGAS, ATP depletion, Kinase-Glo luminescence;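 further: 0% = vehicle reaction and 100% = reaction without DNA for no activity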
mcGAS inh – inhibitors of mouse cGAS. actives 0.15% (n = 160,000). Q8C6L5. inhibition, % at 12.5 µM. recombinant cGAS, Kinase-Glo ATP depletion luminescence;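 further: 0% = negative control wells and 100% = reference inhibitor with no enzyme activity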
NPYLR7 ag – activates Aedes aegypti NPYLR7 receptor. AID 1259423. actives 0.15% (n = 270,000). HEK293T NPYLR7/Galpha15, GCaMP6s calcium fluorescence. activation, % at 10 µM; in the data active means activation above about 40%;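 further: 0% = vehicle and 100% = reference agonist at the receptor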
* hit, by the source's call; nt = not tested or not shown. Unless noted, no stated cut-off is given here; in the data, active means inhibition above about 40%; inactive means the rest.

SMILES	hcGAS inh	mcGAS inh	NPYLR7 ag
CCn1nc(-c2cccs2)nc2c(=O)n(C)c(=O)nc1-2	17	59*	12
CCOc1ccnc(N2CCN3CCCC3C2)n1 (stereo unspecified)	-6	nt	13
NC(=Nc1ccc(NC(=O)C2CCCCC2)cc1)N[N+](=O)[O-]	0	nt	-11
CN(C)CCN(C(=O)Cc1ccc(F)cc1)c1nc2ccccc2s1	1	0	-5
O=[N+]([O-])c1cc(C(F)(F)F)cc2c1no[n+]2[O-]	0	nt	10
CCC(NC(=O)c1cn(CCN2CCCCC2)nn1)c1ccc(F)cc1 (stereo unspecified)	-2	-9	19
O=C1OC2(c3cc(Br)c(O)cc3Oc3c2cc(Br)c(O)[c]3[Hg])c2ccccc21 (stereo unspecified)	0	30	98*
CCOC(=O)[C@H]1CN(C(=O)OCC)[C@]2(C)C(=O)N(CC(=O)N(C)C)c3ccccc3[C@H]12	2	-9	21
N#CC(C#N)=Cc1ccc(-c2ccccc2)cc1	-4	49*	-2
COc1ccc2c3c([nH]c2c1)C(C)=NCC3	-6	-3	0
N#CC(C#N)=Cc1ccc(O)cc1	-7	nt	4
CCCCOc1ccc(S(=O)(=O)N2CCN(CCOC(c3ccccc3)c3ccc(F)c(F)c3)CC2)cc1 (stereo unspecified)	0	0	6
N#CC1C(=N)Oc2c(c(=O)oc3ccccc23)C1c1cccc(F)c1 (stereo unspecified)	4	4	-2
CCN1C(=O)C2(c3ccccc31)c1c(cc(C)[nH]c1=O)OC(=N)C2C(=O)OC (stereo unspecified)	1	-9	-3
O=S(=O)(c1ccc(OC(F)(F)F)cc1)N1CCN(CCOC(c2ccc(Cl)cc2)c2ccc(Cl)cc2)CC1	-3	-6	25
O=C1c2ccccc2-c2onc3c(Cl)cc(N4CC4)c1c23	2	nt	23
O=c1c(O)c(-c2ccc(O)c(O)c2)oc2c(O)c(O)cc(O)c12	47*	nt	-3
COC(=O)[C@]12CCC(C)(C)C[C@H]1[C@H]1C(=O)C=C3[C@@]4(C)C=C(C#N)C(=O)C(C)(C)[C@@H]4CC[C@@]3(C)[C@]1(C)CC2	38	52*	1
COCc1nc(-c2cccc(CN3CCN(C(=O)Cc4ccc5c(c4)OCO5)CC3)c2)no1	-5	-10	2
c1ccc2c(c1)CCCC2C1CCCN1 (stereo unspecified)	-4	nt	13
CCOC(=O)C1C(=N)Oc2cc(C)n(C)c(=O)c2C12C(=O)N(Cc1ccccc1)c1ccccc12 (stereo unspecified)	4	1	-3
Oc1c(Cl)c(Cl)c(Cl)c(Cl)c1Cl	70*	nt	6
COc1ccc([C@@H]2CN(C(=O)c3ccc(N)nc3)[C@@H]3C4CCN(CC4)[C@@H]32)cc1	-7	nt	1
COC(=O)c1ccc(COC(CN2CCN(C(=O)Cc3ccccc3)CC2)c2ccc(Cl)cc2)cc1 (stereo unspecified)	0	-4	-3
O=[N+]([O-])c1c(Cl)ccc2c1no[n+]2[O-]	61*	93*	2
SMILES	hcGAS inh	mcGAS inh	NPYLR7 ag
Cc1cccc(N2C(=O)NC(=O)/C(=C/c3cn(C)c4ccccc34)C2=O)c1	0	1	53*
Cc1ccc(N2C(=O)NC(=O)/C(=C/c3cn(C)c4ccccc34)C2=O)cc1	-3	-1	2
COCC(=O)Nc1ccc2[nH]cc(CCN3CCN(c4ccc(OC)cc4)CC3)c2c1	2	-3	7
N#CC1C(=N)Oc2c(c(=O)oc3ccccc23)C1c1ccc([N+](=O)[O-])o1 (stereo unspecified)	-7	59*	-12
O=C(O)c1ccccc1-c1c2cc(Br)c(=O)cc-2oc2[c]([Hg])c(O)c(Br)cc12	34	nt	60*
Fc1cccc([C@@H]2CN(C3CCNCC3)[C@@H]3C4CCN(CC4)[C@@H]32)c1F	-5	-4	nt
CC1c2c(c3ccccc3oc2=O)OC(=N)C1C#N (stereo unspecified)	-5	-3	2
CC1=NCCc2c1[nH]c1cc(O)ccc21	-2	-1	65*

Screening data deposited in PubChem by Fisher Drug Discovery Resource Center.
